For 1 sequence, binding signal results are on record in article PMC7862700, “An all-to-all approach to the identification of sequence-specific readers for epigenetic DNA modifications on cytosine”.

Assay in all cases: DAPPL (digital affinity profiling via proximity ligation, sequencing); 10 mM Tris-HCl pH 7.5, 50 mM NaCl, 1 mM DTT, 4% glycerol, room temperature, 30 min; GST-TFs on glutathione beads, 16-mer random dsDNA library, 0.1% formaldehyde crosslink after washing; high values mean tight binding
Assay [1] concerns the target T1, FLI1 (Homo sapiens, UniProt Q01543 1-452).
T1 sequence: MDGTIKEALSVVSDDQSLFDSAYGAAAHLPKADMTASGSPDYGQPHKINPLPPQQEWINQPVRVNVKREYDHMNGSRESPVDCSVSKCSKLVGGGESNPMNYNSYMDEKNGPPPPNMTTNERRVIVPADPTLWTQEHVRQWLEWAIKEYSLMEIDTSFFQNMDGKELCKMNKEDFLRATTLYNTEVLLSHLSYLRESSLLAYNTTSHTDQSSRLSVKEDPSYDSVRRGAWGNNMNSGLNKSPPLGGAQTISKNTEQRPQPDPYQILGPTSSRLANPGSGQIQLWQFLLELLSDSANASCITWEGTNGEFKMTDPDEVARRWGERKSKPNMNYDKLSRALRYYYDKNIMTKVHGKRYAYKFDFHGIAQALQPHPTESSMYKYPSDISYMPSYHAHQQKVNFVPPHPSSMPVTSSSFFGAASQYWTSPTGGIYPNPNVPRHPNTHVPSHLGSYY
Conditions: protein: recombinant; tags: N-terminal GST; dsDNA, one strand shown. Summed up:
(§1)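 Human transcription factors were made in yeast as GST fusions, captured on glutathione beads and barcoded with DNA. With a tag-only sample included, the pool was incubated with 200 nmole of a random double-stranded 16-mer DNA library in Tris/NaCl/DTT/glycerol buffer at room temperature for 30 min, then crosslinked with 0.1% formaldehyde after washing, ligated by proximity, amplified and sequenced. For binding signal, each hexamer's read frequency for a factor is divided by its frequency for the tag-only sample.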

Assay [2] addresses T2, ELK1 (Homo sapiens, UniProt P19419 1-428).
T2 sequence: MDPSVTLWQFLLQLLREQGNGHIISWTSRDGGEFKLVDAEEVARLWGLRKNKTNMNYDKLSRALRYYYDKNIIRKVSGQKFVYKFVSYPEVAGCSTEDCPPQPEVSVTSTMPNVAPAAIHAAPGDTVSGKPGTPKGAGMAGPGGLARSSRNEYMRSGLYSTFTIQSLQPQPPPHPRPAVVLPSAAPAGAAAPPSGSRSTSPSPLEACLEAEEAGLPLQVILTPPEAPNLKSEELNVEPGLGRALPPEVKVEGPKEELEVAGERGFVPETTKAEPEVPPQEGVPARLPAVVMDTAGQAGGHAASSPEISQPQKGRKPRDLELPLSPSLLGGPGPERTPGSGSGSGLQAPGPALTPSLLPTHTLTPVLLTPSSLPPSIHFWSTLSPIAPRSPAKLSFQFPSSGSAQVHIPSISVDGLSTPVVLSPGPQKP
The conditions noted are these: protein: recombinant; tags: N-terminal GST; dsDNA, one strand shown. In a few lines: as §1

Assay [3] addresses T3, GABPA (Homo sapiens, UniProt Q06546 1-454).
T3 sequence: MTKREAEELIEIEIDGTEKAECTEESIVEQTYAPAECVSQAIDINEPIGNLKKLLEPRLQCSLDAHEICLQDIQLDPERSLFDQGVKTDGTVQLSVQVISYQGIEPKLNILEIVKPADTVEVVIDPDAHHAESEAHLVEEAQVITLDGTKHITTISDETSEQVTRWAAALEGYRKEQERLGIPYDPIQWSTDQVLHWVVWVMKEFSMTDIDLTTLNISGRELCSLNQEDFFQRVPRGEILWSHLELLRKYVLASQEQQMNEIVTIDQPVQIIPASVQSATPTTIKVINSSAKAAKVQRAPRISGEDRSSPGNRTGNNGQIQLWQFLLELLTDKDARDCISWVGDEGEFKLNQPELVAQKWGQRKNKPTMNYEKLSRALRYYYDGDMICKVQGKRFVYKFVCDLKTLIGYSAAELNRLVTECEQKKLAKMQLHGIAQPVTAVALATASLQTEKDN
Conditions: protein: recombinant; tags: N-terminal GST; dsDNA, one strand shown. Summed up:
as §1

The target of assay [4] is T4, ERG (Homo sapiens, UniProt P11308 1-479).
T4 sequence: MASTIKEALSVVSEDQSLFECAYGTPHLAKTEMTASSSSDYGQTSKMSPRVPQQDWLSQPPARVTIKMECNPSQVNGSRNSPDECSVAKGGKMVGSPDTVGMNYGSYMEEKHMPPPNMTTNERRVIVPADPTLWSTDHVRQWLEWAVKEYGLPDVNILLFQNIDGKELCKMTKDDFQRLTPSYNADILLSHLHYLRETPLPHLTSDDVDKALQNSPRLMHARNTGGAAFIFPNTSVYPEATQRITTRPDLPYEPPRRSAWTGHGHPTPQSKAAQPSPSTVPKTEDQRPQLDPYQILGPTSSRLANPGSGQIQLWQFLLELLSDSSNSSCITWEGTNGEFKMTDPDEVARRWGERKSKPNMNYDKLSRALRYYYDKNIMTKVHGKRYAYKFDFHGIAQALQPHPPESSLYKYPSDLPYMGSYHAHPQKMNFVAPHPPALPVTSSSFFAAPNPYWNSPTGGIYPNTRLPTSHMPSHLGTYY
Conditions: protein: recombinant; tags: N-terminal GST; dsDNA, one strand shown. Summed up:
as §1

The target in assay [5] is ELF1 (Homo sapiens, UniProt P32519 1-619). Conditions: protein: recombinant; tags: N-terminal GST; dsDNA, one strand shown. Summed up: as §1
The target of assay [6] is T5, EHF (Homo sapiens, UniProt Q9NZC4 1-300).
T5 sequence: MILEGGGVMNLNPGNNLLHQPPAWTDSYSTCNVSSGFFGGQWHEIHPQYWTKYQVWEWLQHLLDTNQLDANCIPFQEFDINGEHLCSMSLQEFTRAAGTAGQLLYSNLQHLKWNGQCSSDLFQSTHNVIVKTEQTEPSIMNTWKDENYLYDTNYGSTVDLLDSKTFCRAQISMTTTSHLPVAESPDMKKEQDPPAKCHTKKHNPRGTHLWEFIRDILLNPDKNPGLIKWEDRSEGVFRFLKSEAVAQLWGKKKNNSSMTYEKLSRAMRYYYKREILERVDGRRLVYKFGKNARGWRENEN
Conditions: protein: recombinant; tags: N-terminal GST; dsDNA, one strand shown. Summed up:
as §1

Assay [7] addresses SPI1 (Homo sapiens, UniProt P17947 1-270). The conditions noted are these: protein: recombinant; tags: N-terminal GST; dsDNA, one strand shown. Summed up:
as §1

Assay [8] has as its target SPIB (Homo sapiens, UniProt Q01892 1-262). Conditions: protein: recombinant; tags: N-terminal GST; dsDNA, one strand shown. Summed up: as §1
In assay [9] the target is T6, ELK3 (Homo sapiens, UniProt P41970 1-407).
T6 sequence: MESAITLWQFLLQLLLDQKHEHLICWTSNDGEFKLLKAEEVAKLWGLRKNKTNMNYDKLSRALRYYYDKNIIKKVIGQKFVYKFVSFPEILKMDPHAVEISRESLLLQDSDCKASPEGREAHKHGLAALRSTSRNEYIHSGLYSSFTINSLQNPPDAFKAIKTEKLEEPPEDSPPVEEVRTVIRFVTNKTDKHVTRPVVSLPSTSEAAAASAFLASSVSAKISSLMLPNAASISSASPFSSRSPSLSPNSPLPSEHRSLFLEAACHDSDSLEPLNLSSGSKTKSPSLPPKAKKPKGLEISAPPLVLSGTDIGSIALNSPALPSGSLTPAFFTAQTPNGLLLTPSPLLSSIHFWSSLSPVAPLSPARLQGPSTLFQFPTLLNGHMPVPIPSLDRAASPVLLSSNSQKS
The conditions noted are these: protein: recombinant; tags: N-terminal GST; dsDNA, one strand shown. Summed up:
as §1

Assay [10] addresses T7, FEV (Homo sapiens, UniProt Q99581 1-238).
T7 sequence: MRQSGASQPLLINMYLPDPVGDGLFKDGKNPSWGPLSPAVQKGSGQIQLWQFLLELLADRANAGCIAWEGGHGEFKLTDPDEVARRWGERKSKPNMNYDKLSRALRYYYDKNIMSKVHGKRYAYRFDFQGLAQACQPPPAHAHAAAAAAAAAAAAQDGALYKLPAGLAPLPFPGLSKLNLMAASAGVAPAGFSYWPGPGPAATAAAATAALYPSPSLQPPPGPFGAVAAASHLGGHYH
The conditions noted are these: protein: recombinant; tags: N-terminal GST; dsDNA, one strand shown. Summed up: as §1

Assay [11] addresses ETV5 (Homo sapiens, UniProt P41161 1-510). Conditions: protein: recombinant; tags: N-terminal GST; dsDNA, one strand shown. Summed up:
as §1

For assay [12], the target named is HSF1 (Homo sapiens, UniProt Q00613 1-529). Conditions: protein: recombinant; tags: N-terminal GST; chain copies: 3; dsDNA, one strand shown. In a few lines:
as §1

Assay [13] has as its target T8, SPIC (Homo sapiens, UniProt Q8N5J4 1-248).
T8 sequence: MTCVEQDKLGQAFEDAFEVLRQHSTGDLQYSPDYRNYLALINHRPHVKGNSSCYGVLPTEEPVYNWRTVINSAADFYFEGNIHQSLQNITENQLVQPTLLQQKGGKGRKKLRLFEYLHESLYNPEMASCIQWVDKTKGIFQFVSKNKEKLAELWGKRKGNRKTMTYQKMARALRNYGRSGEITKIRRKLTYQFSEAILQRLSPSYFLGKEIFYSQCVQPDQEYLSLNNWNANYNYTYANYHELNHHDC
Conditions: protein: recombinant; tags: N-terminal GST; dsDNA, one strand shown. In a few lines: as §1

The target in assay [14] is ELF4 (Homo sapiens, UniProt Q99607 1-663). Conditions: protein: recombinant; tags: N-terminal GST; dsDNA, one strand shown. In a few lines: as §1
Assay [15] addresses T9, ELK4 (Homo sapiens, UniProt P28324-2 1-405).
T9 sequence: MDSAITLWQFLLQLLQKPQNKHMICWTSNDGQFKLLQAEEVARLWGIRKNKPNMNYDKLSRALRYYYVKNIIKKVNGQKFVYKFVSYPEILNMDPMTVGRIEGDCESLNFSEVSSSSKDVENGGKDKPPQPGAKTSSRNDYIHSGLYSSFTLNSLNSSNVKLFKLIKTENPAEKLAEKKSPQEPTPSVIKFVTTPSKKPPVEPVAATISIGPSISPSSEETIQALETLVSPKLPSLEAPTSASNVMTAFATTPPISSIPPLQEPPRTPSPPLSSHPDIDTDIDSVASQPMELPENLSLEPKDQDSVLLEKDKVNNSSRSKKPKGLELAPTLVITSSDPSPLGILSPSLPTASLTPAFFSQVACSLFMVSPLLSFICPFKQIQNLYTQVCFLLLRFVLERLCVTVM
Conditions: protein: recombinant; tags: N-terminal GST; dsDNA, one strand shown. Summed up:
as §1

The target of assay [16] is T10, ETV2 (Homo sapiens, UniProt O00321 1-342).
T10 sequence: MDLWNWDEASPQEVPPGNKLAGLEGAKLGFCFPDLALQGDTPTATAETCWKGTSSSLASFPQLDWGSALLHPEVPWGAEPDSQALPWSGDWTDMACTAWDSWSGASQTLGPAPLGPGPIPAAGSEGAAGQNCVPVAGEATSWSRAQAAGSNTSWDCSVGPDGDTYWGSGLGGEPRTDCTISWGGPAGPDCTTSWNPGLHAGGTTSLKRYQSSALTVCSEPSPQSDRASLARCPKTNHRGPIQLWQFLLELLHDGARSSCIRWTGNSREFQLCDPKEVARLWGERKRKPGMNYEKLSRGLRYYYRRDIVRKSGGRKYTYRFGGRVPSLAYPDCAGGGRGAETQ
Conditions: protein: recombinant; tags: N-terminal GST; dsDNA, one strand shown. In a few lines: as §1

Assay [17] has as its target T11, ELF3 (Homo sapiens, UniProt P78545 1-371).
T11 sequence: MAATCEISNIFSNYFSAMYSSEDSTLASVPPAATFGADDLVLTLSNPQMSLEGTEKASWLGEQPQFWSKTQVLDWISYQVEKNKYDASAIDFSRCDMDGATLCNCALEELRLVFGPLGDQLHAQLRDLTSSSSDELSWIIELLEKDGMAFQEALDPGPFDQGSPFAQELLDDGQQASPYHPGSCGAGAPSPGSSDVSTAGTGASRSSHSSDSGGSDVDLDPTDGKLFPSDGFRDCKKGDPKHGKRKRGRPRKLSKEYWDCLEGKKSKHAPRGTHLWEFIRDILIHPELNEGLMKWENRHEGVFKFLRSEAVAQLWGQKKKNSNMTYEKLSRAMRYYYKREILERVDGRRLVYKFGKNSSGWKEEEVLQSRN
The conditions noted are these: protein: recombinant; tags: N-terminal GST; dsDNA, one strand shown. Summed up: as §1

The target in assay [18] is ETV1 (Homo sapiens, UniProt P50549 1-477). Conditions: protein: recombinant; tags: N-terminal GST; dsDNA, one strand shown. In a few lines:
as §1

Chain of ELF1 (P32519 whole entry): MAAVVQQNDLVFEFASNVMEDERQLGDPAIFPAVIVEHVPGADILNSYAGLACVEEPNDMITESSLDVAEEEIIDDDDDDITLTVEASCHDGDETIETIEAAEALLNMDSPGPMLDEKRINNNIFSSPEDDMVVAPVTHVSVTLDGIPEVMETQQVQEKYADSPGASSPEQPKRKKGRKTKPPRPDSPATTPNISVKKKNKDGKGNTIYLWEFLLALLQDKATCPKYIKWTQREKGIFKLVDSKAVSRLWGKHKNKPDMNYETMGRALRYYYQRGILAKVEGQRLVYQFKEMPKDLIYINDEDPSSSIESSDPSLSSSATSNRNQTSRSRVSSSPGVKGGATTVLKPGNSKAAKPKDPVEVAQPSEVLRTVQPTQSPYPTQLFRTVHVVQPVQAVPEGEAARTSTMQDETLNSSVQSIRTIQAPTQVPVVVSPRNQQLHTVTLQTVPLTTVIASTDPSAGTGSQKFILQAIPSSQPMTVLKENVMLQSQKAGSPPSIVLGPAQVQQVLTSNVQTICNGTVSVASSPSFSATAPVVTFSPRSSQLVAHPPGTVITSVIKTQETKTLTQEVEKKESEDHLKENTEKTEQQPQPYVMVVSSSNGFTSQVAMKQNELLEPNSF
Chain of ETV1 (P50549 whole entry): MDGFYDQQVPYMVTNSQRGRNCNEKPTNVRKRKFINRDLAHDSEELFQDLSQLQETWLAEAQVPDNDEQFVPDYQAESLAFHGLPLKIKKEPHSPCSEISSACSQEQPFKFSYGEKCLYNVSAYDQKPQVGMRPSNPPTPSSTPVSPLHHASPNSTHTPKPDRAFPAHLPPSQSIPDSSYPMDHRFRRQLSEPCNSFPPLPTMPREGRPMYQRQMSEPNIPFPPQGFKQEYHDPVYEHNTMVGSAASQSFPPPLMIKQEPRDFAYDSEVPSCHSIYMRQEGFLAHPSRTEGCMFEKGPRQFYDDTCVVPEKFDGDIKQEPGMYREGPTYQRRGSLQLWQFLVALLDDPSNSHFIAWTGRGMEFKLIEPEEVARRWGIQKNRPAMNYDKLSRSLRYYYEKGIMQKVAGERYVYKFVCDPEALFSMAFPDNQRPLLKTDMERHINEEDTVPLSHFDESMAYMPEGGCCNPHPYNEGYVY
Chain of HSF1 (Q00613 whole entry): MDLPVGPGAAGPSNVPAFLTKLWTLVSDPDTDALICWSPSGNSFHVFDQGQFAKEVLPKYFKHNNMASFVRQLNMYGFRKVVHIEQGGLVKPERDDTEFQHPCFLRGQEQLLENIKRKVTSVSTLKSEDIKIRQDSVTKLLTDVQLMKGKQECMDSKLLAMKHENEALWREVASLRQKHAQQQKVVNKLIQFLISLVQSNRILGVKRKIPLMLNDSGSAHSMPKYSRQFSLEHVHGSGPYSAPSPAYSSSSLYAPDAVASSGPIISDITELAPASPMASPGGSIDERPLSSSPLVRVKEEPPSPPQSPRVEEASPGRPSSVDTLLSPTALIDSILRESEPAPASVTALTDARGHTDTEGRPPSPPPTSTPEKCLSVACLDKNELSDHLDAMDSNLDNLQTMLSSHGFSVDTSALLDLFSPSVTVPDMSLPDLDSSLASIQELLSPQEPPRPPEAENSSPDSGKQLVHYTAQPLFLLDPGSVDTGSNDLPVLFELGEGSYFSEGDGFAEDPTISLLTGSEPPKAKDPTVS
Chain of ELF4 (Q99607 whole entry): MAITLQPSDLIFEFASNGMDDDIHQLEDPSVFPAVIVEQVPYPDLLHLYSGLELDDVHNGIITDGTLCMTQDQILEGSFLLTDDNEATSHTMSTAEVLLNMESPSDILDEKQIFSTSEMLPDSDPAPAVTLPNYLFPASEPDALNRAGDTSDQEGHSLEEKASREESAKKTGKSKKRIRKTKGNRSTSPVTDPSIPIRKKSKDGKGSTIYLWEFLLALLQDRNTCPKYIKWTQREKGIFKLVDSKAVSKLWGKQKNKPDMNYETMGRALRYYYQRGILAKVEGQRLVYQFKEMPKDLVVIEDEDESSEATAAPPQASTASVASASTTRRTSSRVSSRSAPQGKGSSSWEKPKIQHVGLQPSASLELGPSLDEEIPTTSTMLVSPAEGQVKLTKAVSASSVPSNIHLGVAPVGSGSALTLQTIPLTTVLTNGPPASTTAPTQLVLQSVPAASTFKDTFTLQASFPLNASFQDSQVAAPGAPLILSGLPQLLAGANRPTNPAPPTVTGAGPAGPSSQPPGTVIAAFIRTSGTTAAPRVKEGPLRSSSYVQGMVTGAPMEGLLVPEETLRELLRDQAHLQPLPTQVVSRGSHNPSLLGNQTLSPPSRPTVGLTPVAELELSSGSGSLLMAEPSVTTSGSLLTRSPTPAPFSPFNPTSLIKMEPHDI
Chain of SPIB (Q01892 whole entry): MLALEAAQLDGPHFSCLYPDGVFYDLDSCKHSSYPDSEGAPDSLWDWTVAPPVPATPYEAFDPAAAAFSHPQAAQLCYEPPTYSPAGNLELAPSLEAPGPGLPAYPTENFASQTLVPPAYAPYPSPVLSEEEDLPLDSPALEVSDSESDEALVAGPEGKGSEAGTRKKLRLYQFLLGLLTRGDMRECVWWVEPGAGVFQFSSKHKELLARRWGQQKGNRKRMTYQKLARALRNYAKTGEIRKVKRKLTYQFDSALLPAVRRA
Chain of ETV5 (P41161 whole entry): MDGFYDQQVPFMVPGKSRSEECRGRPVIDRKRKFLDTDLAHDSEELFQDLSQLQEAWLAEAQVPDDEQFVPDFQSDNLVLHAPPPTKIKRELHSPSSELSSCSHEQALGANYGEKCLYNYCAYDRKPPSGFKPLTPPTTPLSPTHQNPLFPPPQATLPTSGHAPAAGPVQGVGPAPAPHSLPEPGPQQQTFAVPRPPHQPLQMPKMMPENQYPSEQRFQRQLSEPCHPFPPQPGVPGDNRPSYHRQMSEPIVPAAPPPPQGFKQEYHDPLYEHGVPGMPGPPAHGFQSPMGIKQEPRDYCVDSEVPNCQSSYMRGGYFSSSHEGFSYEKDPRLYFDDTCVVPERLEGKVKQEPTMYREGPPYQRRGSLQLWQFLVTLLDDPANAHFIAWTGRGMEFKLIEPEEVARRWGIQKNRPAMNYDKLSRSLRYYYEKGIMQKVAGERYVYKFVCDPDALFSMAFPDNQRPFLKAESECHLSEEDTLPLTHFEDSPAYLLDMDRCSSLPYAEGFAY

Consider CTGCCC, for which the binding signal in assay [1] was 1.31 fold enrichment (6-mer frequency, TF over GST control); in [2], 1.29 fold enrichment (6-mer frequency, TF over GST control); in assay [3], 1.29 fold enrichment (6-mer frequency, TF over GST control); in assay [4], 1.36 fold enrichment (6-mer frequency, TF over GST control); in [5], 1.32 fold enrichment (6-mer frequency, TF over GST control); in assay [6] it was 1.46 fold enrichment (6-mer frequency, TF over GST control). Besides, the binding signal in assay [7] was 1.27 fold enrichment (6-mer frequency, TF over GST control); in assay [8], 1.19 fold enrichment (6-mer frequency, TF over GST control); in assay [9], 1.1 fold enrichment (6-mer frequency, TF over GST control); in [10], 1.37 fold enrichment (6-mer frequency, TF over GST control); in assay [11] it was 1.25 fold enrichment (6-mer frequency, TF over GST control); in assay [12], 1.05 fold enrichment (6-mer frequency, TF over GST control). Also, the binding signal in [13] was 1.42 fold enrichment (6-mer frequency, TF over GST control); in assay [14], 1.29 fold enrichment (6-mer frequency, TF over GST control); in assay [15], 1.42 fold enrichment (6-mer frequency, TF over GST control); in assay [16] it was 1.38 fold enrichment (6-mer frequency, TF over GST control); in [17] it was 1.09 fold enrichment (6-mer frequency, TF over GST control); in assay [18], 1.2 fold enrichment (6-mer frequency, TF over GST control).
